A selection: hits, their analogues and other compounds. The true share with any hit is near 2.8%.
POLK inh: qHTS for Inhibitors of Polymerase Kappa; DNA polymerase kappa (Homo sapiens), Q9UBT6; purified Pol kappa, fluorescent DNA synthesis assay, 10 min; Potency, µM (series often up to 107 µM), usual class: inhibitors; actives 0.53% (n = 400,000)
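10 nM Pol kappa preincubated 15 min at room temperature with compounds, then reaction started with substrate at 50 nM final. Fluorescence read kinetically at 0 and 10 min; buffer-only wells served as negative control.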
PI4K2A inh: qHTS for small molecular inhibitors of PI4K2A. actives 0.13% (n = 420,000). purified PI4K2A, ADP-Glo luminescence, 1 h; stronger effect = lower value. activity change, negative = inhibition, % at 76.9 µM. AID 1346378, 2018; in the data active = activity change below about -50%; inconclusive = mostly about -30% to -49%
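Compounds are screened against recombinant PI4K2A using PI as substrate and ATP, the latter dispensed at 300 microM. Reactions run one hour at ambient temperature before ADP-Glo detection; full inhibition defined by wells lacking enzyme.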
POLB inh: qHTS Assay for Inhibitors of DNA Polymerase Beta | Potency, µM (titrated, usually from 114 µM), most hits filed as inhibitors | actives 1.3% (n = 340,000) | Pol beta primer extension/strand displacement, fluorescence kinetic | AID 485314, 2010 | P06746
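Pol beta (10 nM) was preincubated with compound for 15 min at room temperature. The reaction was then started with 50 nM substrate and read immediately and after a further 10 min at room temperature.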
POLH inh: qHTS for Inhibitors of Polymerase Eta. actives 1.2% (n = 390,000). recombinant Pol eta, fluorescent DNA replication assay. DNA polymerase eta (Homo sapiens), Q9Y253. AID 588591, 2011. Potency, µM (series often up to 114 µM), most hits filed as inhibitors
Target sequence (Q9Y253 whole entry, looked up): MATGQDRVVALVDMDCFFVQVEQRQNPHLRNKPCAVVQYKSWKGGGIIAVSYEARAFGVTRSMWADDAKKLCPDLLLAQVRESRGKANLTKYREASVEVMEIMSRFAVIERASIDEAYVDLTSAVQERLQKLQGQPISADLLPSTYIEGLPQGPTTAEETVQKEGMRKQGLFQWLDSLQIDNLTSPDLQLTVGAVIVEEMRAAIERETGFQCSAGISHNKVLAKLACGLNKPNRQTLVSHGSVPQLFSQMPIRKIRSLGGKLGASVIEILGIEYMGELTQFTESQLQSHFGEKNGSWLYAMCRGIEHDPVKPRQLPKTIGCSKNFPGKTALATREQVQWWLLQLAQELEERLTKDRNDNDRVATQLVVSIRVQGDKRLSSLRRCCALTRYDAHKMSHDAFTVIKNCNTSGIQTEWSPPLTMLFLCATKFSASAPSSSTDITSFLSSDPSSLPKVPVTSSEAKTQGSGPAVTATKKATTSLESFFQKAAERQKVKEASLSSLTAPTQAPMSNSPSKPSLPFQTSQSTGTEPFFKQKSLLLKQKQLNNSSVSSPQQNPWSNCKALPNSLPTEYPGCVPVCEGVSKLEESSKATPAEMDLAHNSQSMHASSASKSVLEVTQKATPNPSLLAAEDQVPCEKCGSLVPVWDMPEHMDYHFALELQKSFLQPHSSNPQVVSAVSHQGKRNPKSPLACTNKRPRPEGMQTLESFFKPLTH
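Fluorescent replication assay: 50 nM final substrate added after a 15 min room-temperature compound preincubation with 10 nM enzyme. Signal taken at 0 min and again at 10 min.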
PI5P4Ka inh: qHTS for Inhibitors of phosphatidylinositol 5-phosphate 4-kinase (PI5P4K); Phosphatidylinositol 5-phosphate 4-kinase type-2 alpha (Homo sapiens), P48426; actives 1.2% (n = 330,000); PI5P4Kalpha enzyme, ADP-Glo luminescence, 60 min; stronger effect = lower value; AID 652105, 2013; max response, %; active = max response of -50% or lower; inconclusive = between -30% and -50%; inactive = -30% or higher; also: value at the top dose of about 77 µM
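ADP-Glo luminescence end-point after a 60 min room-temperature kinase reaction. PI5P4Kalpha and substrate in HEPES pH 7.4 buffer with EGTA, 0.1% CHAPS and 5% DMSO; ATP at 5 microM final.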
POLI inh: qHTS for Inhibitors of Polymerase Iota; DNA polymerase iota (Homo sapiens), Q9UNA4; Pol iota fluorescent replication assay, 10 min; Potency, µM (series often up to 115 µM), most hits filed as inhibitors; actives 1% (n = 390,000)
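Fluorescent replication assay read twice, at 0 min and 10 min after adding 50 nM (final) substrate. Enzyme (10 nM) and compounds were first incubated 15 min at room temperature; enzyme-free buffer wells were negative controls.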
Large screens that a line does not name were inactive. Unless noted, calls follow the shape of the dose curve; as a rule, active = well fitted inhibition curve with a large enough effect; inconclusive = small, poorly fitted or top-dose-only effect, or another doubt; inactive = no such curve, though single readings can be large or run the other way.

C[N+]1(C)CCC(=C2c3ccccc3CC(=O)c3sccc32)CC1	PI4K2A inh inconclusive, POLB inh 7.9µM, POLI inh 16µM (no result: PI5P4Ka inh)
Oc1ccc2ccccc2c1C=Nn1c(-c2n[nH]c3c2CCC3)n[nH]c1=S	none (no result: POLK inh, POLB inh, POLH inh, PI5P4Ka inh, POLI inh)
O=C(O)c1ccccc1-n1cnnn1	none
Cc1cc(C)c(NC(=O)COc2ccc(-n3cnnn3)cc2)c(C)c1	POLI inh inconclusive
O=C(CCc1nc2ccccc2c(=O)[nH]1)N1CCCc2ccccc21	POLH inh 50.1µM (no result: POLB inh)
COc1ccc2[nH]c(C)c(C(=O)CNc3nccs3)c2c1	none (no result: PI4K2A inh, POLB inh, POLH inh, PI5P4Ka inh)
N=c1c(S(=O)(=O)c2ccccc2)cc2c(=O)n3ccccc3nc2n1Cc1ccco1	POLB inh 17.8µM, POLH inh inconclusive, POLI inh inconclusive
O=C(N/N=C/C(Br)=C\c1ccccc1)c1n[nH]c2c1CCC2	POLI inh 25.1µM (no result: PI5P4Ka inh)
O=C(Nc1cc([N+](=O)[O-])ccc1O)c1cccc([N+](=O)[O-])c1	none
C/C=C\C=C\C(=O)Nc1cccc(C2=NOC3(C2)C[C@@H](C(N)=O)N(C(=O)C(c2ccccc2)c2ccccc2)C3)c1 (stereo partly drawn)	PI5P4Ka inh -65.4, POLI inh inconclusive
O=C(O)c1cccc(-c2ccc3c(c2)OCO3)c1	none
CCOCCCN(Cc1ccco1)S(=O)(=O)c1cc2c(cc1C)NC(=O)CO2	none (no result: PI5P4Ka inh)
O=c1c2cc(F)ccc2sn1-c1ccccc1	PI5P4Ka inh -85.3 (no result: POLB inh)
O=C(COC(=O)c1ccc([N+](=O)[O-])s1)Nc1ncc(C(F)(F)F)cc1Cl	POLB inh inconclusive, POLH inh 35µM, POLI inh inconclusive
COc1ccc2c(C)cc(SCC(=O)Nc3cc(C(N)=O)cc(C(N)=O)c3)nc2c1	POLB inh 25µM, POLH inh 50µM, POLI inh 35µM
O=C(COC(=O)c1cc(-c2cccc3ccccc23)nc2ccccc12)NC1CCS(=O)(=O)C1 (stereo not drawn)	POLB inh 50µM, POLI inh inconclusive
CCCCCOc1ccccc1/C(=C\SC)n1ccnc1	none (no result: POLK inh, POLB inh, POLH inh, PI5P4Ka inh, POLI inh)
C#CCOCCOCCOCCNc1nc(N2CCN(C(=O)CCCCCCCCCCNC(=O)Cn3cc(CCCCCN)nn3)CC2)nc(N2CCN(C(=O)CCCCCCCCCCNC(=O)Cn3cc(CCCCCN)nn3)CC2)n1	PI5P4Ka inh -63.8, POLI inh inconclusive (no result: POLB inh)
O=[N+]([O-])c1ccc(NCCc2ccccc2)c(Br)c1	POLB inh 79.4µM
COC(=O)c1ccc2c(c1)C(C)(C)C(/C=C/c1ccccc1O)=[N+]2C	POLK inh 35.5µM, POLB inh inconclusive, POLI inh 28.2µM (no result: PI5P4Ka inh)
O=C(CSc1nc2nc(-c3cccs3)cc(C(F)(F)F)c2c(=O)[nH]1)C(F)(F)F	POLB inh 79µM, PI5P4Ka inh inconclusive
Cc1ccc(C(=O)Nc2nnc(CC(=O)N/N=C/c3ccncc3)s2)cc1	POLH inh inconclusive, PI5P4Ka inh inconclusive
Cc1cc(C)c2c(N)c(C(=O)Nc3ncc(C)s3)sc2n1	POLB inh 44.7µM
COc1cccc(NC(=O)c2nnn(Cc3ccc(OC)c(Br)c3)c2N)c1	none (no result: PI5P4Ka inh)
CCc1cccc(NC(=O)c2ccc3c(=O)n4nc(Nc5ccccc5OC)sc4nc3c2)c1	none (no result: PI5P4Ka inh)
COCCNC(=O)/C(C#N)=C/c1cccc(/C=C(\C#N)C(=O)NCCOC)c1	none
COC(=O)/C=C/c1cc(F)ccc1S(=O)(=O)Nc1ccccc1	none (no result: PI4K2A inh, POLB inh, POLH inh, PI5P4Ka inh)
CC/C=C(\C(=O)N[C@@H]1C(=O)N2C(C(=O)OCOC(=O)C(C)(C)C)=C(COC(N)=O)CS[C@H]12)c1csc(N)n1	none (no result: POLK inh, POLB inh, POLH inh, PI5P4Ka inh, POLI inh)
COc1ccc(NC(=S)NC(=O)/C=C/c2ccco2)c(OC)c1	none
CCOc1cccc2cc(C(=O)Oc3ccc(OC)cc3)c(=O)oc12	none
Cc1ccc2c(c1)N(C(=O)CCC(=O)NCc1ccccc1Cl)CC(C)O2 (stereo not drawn)	POLB inh inconclusive (no result: PI5P4Ka inh)
CC(C)n1cc(/C=N/NC(=O)COc2cccc3cccnc23)c2ccccc21	POLB inh inconclusive, POLH inh inconclusive, POLI inh 7.9µM
CCOc1ccc(NC(=O)CN(C)C(=O)Cc2c(C)nc3ccccc3c2C)cc1OCC	POLB inh 22µM, POLH inh inconclusive, PI5P4Ka inh inconclusive
COc1ccc(C(=O)/C=C/c2cc(C(=O)O)cc3c2OCOC3)c(O)c1	POLB inh inconclusive, POLH inh 50.1µM, POLI inh inconclusive
COc1ccc2c(c1O)-c1ccccc1CCN(C)C2	none
CC(C)[C@H](NC(=O)[C@H](CC(=O)O)NC(=O)CNC(=O)[C@@H](N)CCCN=C(N)N)C(=O)O	none (no result: PI4K2A inh, POLB inh, POLH inh, PI5P4Ka inh, POLI inh)
O=C(N/N=C/c1coc2ccc(Cl)cc2c1=O)c1ccc(O)cc1	POLB inh inconclusive
Cc1cc(C)cc(-n2nnc(-c3nc(-c4ccc5c(c4)OCO5)no3)c2C)c1	none (no result: PI5P4Ka inh)
